Here are results for 20 molecules from PubChem BioAssay AID602346 (Broad Institute, 2012).

About 1,200 (0.35%) of roughly 340,000 compounds were called active. For the sample, actives were picked, then their nearest neighbours and some compounds at random. Values without a mark were called inactive. Rule as the data show it: active = inhibition above about 50% (passing the limit was not always enough); inconclusive = no clear call, values can overlap the other calls; inactive = below about 31%.

A short description of the experiment: blockers of Vif multimerization in cells – imaging, HEK293T, single point, primary screen (AID 602346). As to conditions: Vif self-association by quenched fluorescence, 24 h, at 7.49 µM, active compounds read high.
Regarding `COc1ccc(CC(NC(C)=O)C(=O)NC2CCN(C(=O)Nc3ccc(C#N)cc3)CC2)cc1OC` (stereo not given), the inhibition (as a rule, the change of the read-out against control, counted positive when it falls) is -4.35%.

For the molecule `COc1ccc(-c2cc(NC=O)c3ncc(-c4cc(OC)c(OC)c(OC)c4)n3c2)c(OC)c1`, the inhibition is 21.8%.

Take `COc1ccc(-c2cc(NC(C)=O)c3ncc(-c4cc(OC)c(OC)c(OC)c4)n3c2)cn1`: the inhibition was -2.19%.

Take `O=C(Nc1ccc2oc(-c3ccccc3F)nc2c1)c1ccco1`: the inhibition is 4.71%.

As to `C[C@@H]1CCCCO[C@H](CN(C)Cc2ccccc2)[C@@H](C)CN([C@H](C)CO)C(=O)c2cc(NS(=O)(=O)c3ccc(Cl)cc3)ccc2O1`, the inhibition is 8.14%.

In the case of `COc1ccc(OC)c(NC(=O)COC(=O)Cc2ccsc2)c1`, the inhibition was 9.67%.

Consider `OC[C@@H]1CN(Cc2ccncc2)C[C@H](n2cnc3c(N4CCN(c5ccccc5)CC4)ncnc32)O1`, for which the inhibition is -25.2%.

On to `O=C(NCCN1CCOCC1)c1ccccc1N1C(=O)[C@@H]2Cc3c([nH]c4ccccc34)C(c3cccc(Cl)c3)N2C1=O` (stereo not given in full), for which the inhibition was 2.4%.

For `CN1CCN(/N=C/c2ccc(-c3ccc([N+](=O)[O-])cc3)o2)CC1`, the inhibition was -7.47%.

On to `CCOC(=O)[C@H]1Nc2ccc(Cl)cc2[C@@H]2[C@H]1C1CC(c3ccccc31)N2C(=O)OCc1ccccc1` (stereo not given in full), for which the inhibition is 2.38%.

On to `CC(C)=CCc1ccc(O)c(=O)cc1C(C)C`, for which the inhibition was 114% (active).

As for `O=C(NC1=CC(=O)c2ccccc2C1=O)c1ccccc1`, the inhibition was 120% (active).

`CCC(=O)Nc1ccc(S(=O)(=O)Nc2c(NC)c3ccccc3oc2=O)cc1`: the inhibition is -6.99%.

As for `CC12CCC(=O)C=C1CCC1C2C(O)CC2(C)C1CCC2(O)C(O)CO` (stereo not given), the inhibition was 24%.

Turning to `CCC(CO)Oc1cc(NC(=O)c2cccc3ccccc23)c2ncn(C(C)C)c2c1` (stereo not given), the inhibition was 1.25%.

For `C[C@H]([C@@H](O)[C@@H](O)[C@@H](C)C(C)(C)C)[C@H]1CC[C@H]2C3CC[C@H]4C[C@H](OS(=O)(=O)O)[C@@H](OS(=O)(=O)O)C[C@]4(C)[C@H]3CC[C@]12C` (stereo not given in full), the inhibition is 9.95%.

For the molecule `O=C(NCc1cccc(Cl)c1)C1CCC(=O)N(C2CC2)C1` (stereo not given), the inhibition was -0.951%.

With `CC(C)OCCCNc1ncnc2c1[nH]c1ccc(F)cc12`, the inhibition is 65.5% (active).

Consider `CN(Cc1ccccc1)C(=O)CCC1CCN(C(=O)c2ccco2)CC1`, for which the inhibition was 132% (active).

For the molecule `COc1ccc(C2CC(c3ccccc3)=NN2C(=O)c2ccc(Cl)c([N+](=O)[O-])c2)cc1` (stereo not given), the inhibition is 89.1% (active).
